{"source": "PubChem BioAssay AID602393", "about": "(Broad Institute, 2012)", "note": "The campaign covered roughly 350,000 compounds. About 7,000 (2%) were called active. What follows is part of a selection rich in actives, with near analogues and random picks from the rest. Unmarked numbers belong to inactive results. Rule as the data show it: active = activation above about 40%; inconclusive = no clear call, values can overlap the other calls; inactive = below that.", "data": [{"experiment": "raisers of Bmi1 knock-in reporter signal – mouse ES cells, Bmi1 luciferase knock-in, single point, esBAF inhibitor project, primary screen (AID 602393);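 also: 0% = median of the plate's neutral control wells and 100% = double that signal; a rise in the Bmi1 reporter signal indicates esBAF inhibition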", "conditions": "24 h, at 12.5 µM, active compounds read high, 100% = twice the neutral-well signal", "values": [{"smiles": "CO[C@@H]1CN(C)C(=O)c2cc(NS(=O)(=O)c3cccc(Cl)c3)ccc2OC[C@@H](C)NC[C@@H]1C", "reporter increase": "3.71%"}, {"smiles": "Cc1noc(C)c1S(=O)(=O)N(C)C[C@H]1OCCCC[C@H](C)Oc2ccc(NS(=O)(=O)c3ccccc3)cc2C(=O)N([C@H](C)CO)C[C@@H]1C", "reporter increase": "-1.33%"}, {"smiles": "O=S(=O)(c1ccc(Cl)cc1)c1nc(-c2ccco2)oc1N1CCCCC1", "reporter increase": "-5.66%"}, {"smiles": "C[C@@H]1CN([C@H](C)CO)C(=O)c2cc(NC(=O)CCCN(C)C)ccc2O[C@@H](C)CCCCO[C@H]1CN(C)CC1CCCCC1", "reporter increase": "-2.94%"}, {"smiles": "O=C(Cc1ccccn1)NCC[C@H]1CC[C@H](NS(=O)(=O)c2ccccc2)[C@@H](CO)O1", "reporter increase": "-4.76%"}, {"smiles": "CN1CCN(C(=O)C[C@H]2C[C@H]3c4cc(NC(=O)Nc5ccccc5F)ccc4O[C@H]3[C@H](CO)O2)CC1", "reporter increase": "2.41%"}, {"smiles": "O=C(CNC(=O)c1ccc2ccccc2c1)Nc1ncccc1O", "reporter increase": "51.4% (active)"}, {"smiles": "COc1cc2[nH]c(O)c(C=O)c2cc1OC", "reporter increase": "3.41%"}, {"smiles": "CCOc1ccc(N(CC(=O)NCCc2ccc(F)cc2)S(=O)(=O)c2ccccc2)cc1", "reporter increase": "1.13%"}, {"smiles": "CC(C)(C)NC(=O)NC(=O)COC(=O)CCC1CCCCC1", "reporter increase": "-5.79%"}, {"smiles": "COc1cc(NC(=O)c2ccc(-c3csc(C)n3)cc2)c(OC)cc1Cl", "reporter increase": "23.9%"}, {"smiles": "COc1ccccc1CNC(=O)COC(=O)c1sc(C)nc1C", "reporter increase": "6.65%"}, {"smiles": "CC(C)NC(=O)COCc1cc(-c2ccc3c(c2)OCO3)on1", "reporter increase": "16.1%"}, {"smiles": "COc1ccc(S(=O)(=O)N(C)C[C@@H]2OCCCC[C@@H](C)Oc3ccc(N(C)C)cc3C(=O)N([C@@H](C)CO)C[C@@H]2C)cc1", "reporter increase": "-1.73%"}, {"smiles": "C[C@@H]1CN([C@H](C)CO)C(=O)c2cccc(NS(=O)(=O)c3ccc(F)cc3)c2O[C@@H]1CN(C)S(=O)(=O)c1ccc(Cl)cc1", "reporter increase": "0.559%"}, {"smiles": "C[C@@H]1CN([C@H](C)CO)C(=O)Cc2cc(NC(=O)C3CCCCC3)ccc2O[C@@H]1CN(C)S(C)(=O)=O", "reporter increase": "-5.11%"}, {"smiles": "COc1cccc(NC(=O)N[C@@H]2C=C[C@H](CC(=O)NCc3ccccn3)O[C@H]2CO)c1", "reporter increase": "-1.55%"}, {"smiles": "O=C(CCNC(=O)c1ccccc1Cl)NCc1ccco1", "reporter increase": "-4.58%"}, {"smiles": "COc1ccc(-c2ccc3c(c2)[C@@H]2[C@@H](CCN2S(=O)(=O)c2ccccc2F)[C@H](CO)N3)cc1", "reporter increase": "-0.198%"}, {"smiles": "CNC[C@H]1OCCCC[C@@H](C)Oc2ccc(NC(=O)Cc3ccccc3)cc2C(=O)N([C@H](C)CO)C[C@@H]1C", "reporter increase": "-1.06%"}, {"smiles": "O=C(Nc1nnc(-c2ccc(Cl)cc2)o1)c1ccccc1Br", "reporter increase": "17.7%"}, {"smiles": "CCn1nc(C)c(/C=N/NC(=O)Cc2ccc(Cl)cc2)c1C", "reporter increase": "64.3% (active)"}, {"smiles": "COc1ccccc1-c1cc(C(=O)N2CCCCC2)no1", "reporter increase": "52.4% (active)"}, {"smiles": "C=CCN1C(=O)C(Cc2cccc(Cl)c2)S/C1=N/N=C/c1ccco1", "note": "(configuration not stated)", "reporter increase": "-2.3%"}, {"smiles": "C[C@H](CO)N1C[C@H](C)[C@H](CN(C)S(C)(=O)=O)Oc2c(NC(=O)Nc3cccc4ccccc34)cccc2C1=O", "reporter increase": "-0.771%"}, {"smiles": "CCC(=O)NC(=Nc1nc2ccccc2s1)NC(=O)CC", "reporter increase": "65.4% (active)"}, {"smiles": "CCOC(=O)c1cc2n(c1C)-c1ccccc1C2=O", "reporter increase": "47.8% (active)"}, {"smiles": "COc1ccc(S(=O)(=O)Nc2ccc3c(c2)C(=O)N([C@@H](C)CO)C[C@H](C)[C@H](CN(C)Cc2ccc(C(=O)O)cc2)OCCCC[C@@H](C)O3)cc1", "reporter increase": "6.21%"}, {"smiles": "C[C@H](CO)N1C[C@H](C)[C@@H](CN(C)C(=O)Nc2ccc3c(c2)OCO3)Oc2ccc(NS(=O)(=O)c3ccc(Cl)cc3)cc2CC1=O", "reporter increase": "-3.55%"}, {"smiles": "Cn1cnc(S(=O)(=O)N2C[C@@H](O)COC[C@@H]3O[C@H](CC(=O)NCc4ccc(F)cc4)CC[C@H]32)c1", "reporter increase": "-4.57%"}, {"smiles": "COc1ccc(S(=O)(=O)Nc2cccc3c2O[C@@H](CN(C)S(=O)(=O)c2ccccc2)[C@@H](C)CN([C@@H](C)CO)C3=O)cc1", "reporter increase": "1.5%"}, {"smiles": "CCCOC(=O)C1=C(C)NC2=C(C(=O)C(C(=O)OC)C(C)C2)C1c1ccc(N(C)C)cc1", "note": "(configuration not stated)", "reporter increase": "8.57%"}, {"smiles": "CC1CCN(C(=O)COC(=O)c2cc(S(=O)(=O)N3CCOCC3)ccc2Cl)CC1", "reporter increase": "-5.57%"}, {"smiles": "Cc1nn(CCOc2ccccc2)c(=O)n1-c1ccccc1F", "reporter increase": "49.4% (active)"}, {"smiles": "COc1ccccc1/C=N/Nc1nc(C)c(C(C)=O)s1", "reporter increase": "43.3% (active)"}, {"smiles": "CCC(=O)N1c2ccc(S(=O)(=O)CCC(=O)N3CCN(c4ccccc4)CC3)cc2CC1C", "note": "(configuration not stated)", "reporter increase": "29.9%"}, {"smiles": "CO[C@@H]1CN(C)C(=O)c2cc(NC(=O)C3CCOCC3)ccc2OC[C@H](C)N(C)C[C@H]1C", "reporter increase": "-1.27%"}, {"smiles": "O=C(COC(=O)c1ccc(O)cc1O)NC(=O)c1ccccc1", "reporter increase": "-3.35%"}, {"smiles": "O=C(CSCc1ccc(Cl)cc1)N1CCN(Cc2ccc3c(c2)OCO3)CC1", "reporter increase": "-7.9%"}, {"smiles": "Cc1ccc(C)c(N2CCN(C(=O)CCc3nc(-c4cccc(C(F)(F)F)c4)no3)CC2)c1", "reporter increase": "61.9% (active)"}, {"smiles": "C[C@@H]1CCCCO[C@H](CN(C)C(=O)Cc2ccccc2)[C@H](C)CN([C@H](C)CO)C(=O)c2cc(NS(=O)(=O)c3cn(C)cn3)ccc2O1", "reporter increase": "5.86%"}, {"smiles": "O=C(Cc1ccccc1)Nc1ccc(C(=O)Nc2ccccc2C(=O)O)cc1", "reporter increase": "-1.37%"}, {"smiles": "CNC[C@H]1OCCCC[C@H](C)Oc2ccc(NS(C)(=O)=O)cc2C(=O)N([C@@H](C)CO)C[C@H]1C", "reporter increase": "3.58%"}, {"smiles": "CN1c2ccc(C#Cc3ccccc3F)cc2[C@@H]2[C@@H](CCN2C(=O)Cc2cccnc2)[C@H]1CO", "reporter increase": "1.33%"}, {"smiles": "CCCN(C)C[C@@H]1Oc2ncc(-c3cccc(C(=O)N(C)C)c3)cc2C(=O)N([C@H](C)CO)C[C@@H]1C", "reporter increase": "-6.02%"}, {"smiles": "CC(=O)Nc1ccc2c(c1)C(=O)N(C)[C@H]1CC[C@@H](CC(=O)NCC3CC3)O[C@H]1CO2", "reporter increase": "9.13%"}, {"smiles": "CC(C)(C)n1nc2c(c1NC(=O)c1cc3ccccc3o1)CSC2", "reporter increase": "-2.69%"}]}]}
